For 39 compounds, growth inhibition results are on record in PubChem BioAssay (NCI).

Structures are written as SMILES. The panel holds about 79,000 compounds, 15% with a hit somewhere; the sample as a whole holds those more often. Values without a mark were called inactive. The source made the active and inactive calls. Rule as the data show it: active = growth inhibition above about 70%; inactive = the rest.

One test can be described thus: NCI Yeast Anticancer Drug Screen. Data for the mec2-1 strain (AID 157). The settings on record: S. cerevisiae mec2-1 strain, at 1.2 µM, stronger effect = higher value. The essentials:
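Vehicle-treated cultures served as reference for growth inhibition of compound-exposed mec2-1 yeast.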
`CCCc1cc(C(=O)OCC)cc(CCC)c1O`: the growth inhibition was -4%.

In the case of `CC(C)[N+]([O-])(CCCNc1c2ccccc2nc2cccc([N+](=O)[O-])c12)C(C)C`, the growth inhibition is 13%.

Consider `COc1cc2c3c(cccc3c1)C(=O)N(CCN(C)C)C2=O`, for which the growth inhibition was -17%.

Consider `NC(=O)NN=C(CS)CS`, for which the growth inhibition is 0%.

As to `Cc1ccc(NC(=O)/C(Cl)=C(\Cl)C(=O)O)cc1C`, the growth inhibition was 6%.

In the case of `CCN(CC)CC[n+]1ccc2c(C)c3[nH]c4ccc(O)cc4c3c(C)c2c1`, the growth inhibition was -2%.

In the case of `CC(CC(C)(C)[N+](C)(C)C)[N+](C)(C)C` (stereo not drawn), the growth inhibition is 5%.

Regarding `COc1ccc(OC)c2cc3ccccc3cc12`, the growth inhibition is -5%.

Turning to `Nc1ncncc1C(C1=C(O)COC1=O)C1=C(O)COC1=O`, the growth inhibition was 4%.

As to `CSC1=NNC(SC)=NN1`, the growth inhibition was -4%.

As to `Cc1c(Cl)ccc2c1S(=O)(=O)c1cccc(Cl)c1-2`, the growth inhibition is -24%.

Regarding `[O-][n+]1c2ccc(O)cc2nc2ccc(Cl)cc21`, the growth inhibition is 0%.

Turning to `COc1ccc2ccc3ccccc3c2c1C=O`, the growth inhibition was -6%.

Take `Nc1ccc2c(c1)C(=O)c1cccc(N)c1C2=O`: the growth inhibition was 4%.

Consider `O=C(c1ccc(Cl)cc1Cl)C(Cl)Cl`, for which the growth inhibition is -22%.

With `COc1cc(C(=O)/C=C/c2ccccc2O)ccc1O`, the growth inhibition was -7%.

With `O=Cc1cccc2ccc3ccccc3c12`, the growth inhibition is -1%.

As for `O=C(Nc1ccc(Cl)cc1)OCC#CCCl`, the growth inhibition is 3%.

Turning to `Cn1ccnc1Oc1ccc(Cl)cc1`, the growth inhibition was -2%.

As for `c1ccc2c(c1)C(=NCCCN1CCCCCC1)c1cccn1-2`, the growth inhibition is -3%.

Regarding `C/C(=N\O)C1CC2C=C(C#N)C1N(Cc1ccccc1)C2` (stereo not drawn), the growth inhibition is 0%.

`O=[N+]([O-])C(=C(Sc1ccccc1)Sc1ccccc1)C(Cl)=C(Cl)Cl`: the growth inhibition is 12%.

Consider `CCCCCCCCCC/C=C\C(=O)O`, for which the growth inhibition was 4%.

For the compound `COc1ccc(N=C2C(=O)Nc3ccc(Br)cc32)cc1`, the growth inhibition is -19%.

As for `COc1ccccc1C(=O)OCC1CCCN2CCCCC12` (stereo not drawn), the growth inhibition was 0%.

In the case of `CC(C)(Br)C(=O)/C=C/c1ccc(Cl)c(Cl)c1`, the growth inhibition was -1%.

Take `Nc1ccccc1CC(O)C(=O)O` (stereo not drawn): the growth inhibition is 0%.

Regarding `CC(=O)N/N=C/C(C)(C)C(C)(C)/C=N/NC(C)=O`, the growth inhibition was 5%.

Take `CN(C)c1nc2sc3c(c2c(=O)o1)CCCC3`: the growth inhibition is 1%.

For the compound `CC(C)OC(=O)Oc1ccccc1OC(=O)OC(C)C`, the growth inhibition is 0%.

With `Cc1ccc(N)c(S)c1`, the growth inhibition is -24%.

`O=C(O)c1ccccc1NC(=S)c1ccccc1`: the growth inhibition was -31%.

Take `COC(=O)c1ccc(NCC2=CC(=O)C=CC2=O)cc1O`: the growth inhibition was -2%.

As to `NC(N)=N/N=C\c1c2ccccc2cc2ccccc12`, the growth inhibition was -58%.

Consider `COC(=O)CSSCc1ccc([N+](=O)[O-])cc1`, for which the growth inhibition was -2%.

On to `CCS(=O)(=O)c1ccc(/C=C/C=N/NC(=S)NCC(C)C)cc1`, for which the growth inhibition was 0%.

Regarding `N#CC(C(=O)Nc1ccccc1)C1=C(Cl)C(=O)c2ccccc2C1=O` (stereo not drawn), the growth inhibition was -8%.

As for `C[C@H](CCC(=O)NN)[C@H]1CC[C@H]2[C@@H]3CC[C@@H]4C[C@H](O)CC[C@]4(C)[C@H]3CC[C@]12C`, the growth inhibition is 3%.

As for `CC[n+]1ccc2c(C)c3[nH]c4ccc(O)cc4c3c(C)c2c1`, the growth inhibition is -15%.

The same test, now with this note: S. cerevisiae mec2-1 strain, at 3.7 µM, stronger effect = higher value.
Consider `CCCc1cc(C(=O)OCC)cc(CCC)c1O`, for which the growth inhibition was -5%.

As for `CC(C)[N+]([O-])(CCCNc1c2ccccc2nc2cccc([N+](=O)[O-])c12)C(C)C`, the growth inhibition was 69%.

On to `COc1cc2c3c(cccc3c1)C(=O)N(CCN(C)C)C2=O`, for which the growth inhibition is -11%.

With `NC(=O)NN=C(CS)CS`, the growth inhibition is 0%.

In the case of `Cc1ccc(NC(=O)/C(Cl)=C(\Cl)C(=O)O)cc1C`, the growth inhibition was 10%.

Take `CCN(CC)CC[n+]1ccc2c(C)c3[nH]c4ccc(O)cc4c3c(C)c2c1`: the growth inhibition is -13%.

Regarding `CC(CC(C)(C)[N+](C)(C)C)[N+](C)(C)C` (stereo not drawn), the growth inhibition was -11%.

For the compound `COc1ccc(OC)c2cc3ccccc3cc12`, the growth inhibition was -11%.

As to `Nc1ncncc1C(C1=C(O)COC1=O)C1=C(O)COC1=O`, the growth inhibition was 7%.

With `CSC1=NNC(SC)=NN1`, the growth inhibition was -22%.

Turning to `Cc1c(Cl)ccc2c1S(=O)(=O)c1cccc(Cl)c1-2`, the growth inhibition is -31%.

As for `[O-][n+]1c2ccc(O)cc2nc2ccc(Cl)cc21`, the growth inhibition is 9%.

In the case of `COc1ccc2ccc3ccccc3c2c1C=O`, the growth inhibition was -6%.

`Nc1ccc2c(c1)C(=O)c1cccc(N)c1C2=O`: the growth inhibition is 16%.

Regarding `O=C(c1ccc(Cl)cc1Cl)C(Cl)Cl`, the growth inhibition was -24%.

In the case of `COc1cc(C(=O)/C=C/c2ccccc2O)ccc1O`, the growth inhibition is 78% (active).

Turning to `O=Cc1cccc2ccc3ccccc3c12`, the growth inhibition was -1%.

As for `O=C(Nc1ccc(Cl)cc1)OCC#CCCl`, the growth inhibition was 3%.

Turning to `Cn1ccnc1Oc1ccc(Cl)cc1`, the growth inhibition is 0%.

`c1ccc2c(c1)C(=NCCCN1CCCCCC1)c1cccn1-2`: the growth inhibition was 1%.

As to `C/C(=N\O)C1CC2C=C(C#N)C1N(Cc1ccccc1)C2` (stereo not drawn), the growth inhibition is 3%.

For `O=[N+]([O-])C(=C(Sc1ccccc1)Sc1ccccc1)C(Cl)=C(Cl)Cl`, the growth inhibition is 26%.

On to `CCCCCCCCCC/C=C\C(=O)O`, for which the growth inhibition is 5%.

As to `COc1ccc(N=C2C(=O)Nc3ccc(Br)cc32)cc1`, the growth inhibition was -13%.

As for `COc1ccccc1C(=O)OCC1CCCN2CCCCC12` (stereo not drawn), the growth inhibition is -6%.

`CC(C)(Br)C(=O)/C=C/c1ccc(Cl)c(Cl)c1`: the growth inhibition was 1%.

On to `Nc1ccccc1CC(O)C(=O)O` (stereo not drawn), for which the growth inhibition is 8%.

With `CC(=O)N/N=C/C(C)(C)C(C)(C)/C=N/NC(C)=O`, the growth inhibition is 2%.

As for `CN(C)c1nc2sc3c(c2c(=O)o1)CCCC3`, the growth inhibition is -1%.

As for `CC(C)OC(=O)Oc1ccccc1OC(=O)OC(C)C`, the growth inhibition is -1%.

With `Cc1ccc(N)c(S)c1`, the growth inhibition was -15%.

As to `O=C(O)c1ccccc1NC(=S)c1ccccc1`, the growth inhibition was -10%.

In the case of `COC(=O)c1ccc(NCC2=CC(=O)C=CC2=O)cc1O`, the growth inhibition was 17%.

`NC(N)=N/N=C\c1c2ccccc2cc2ccccc12`: the growth inhibition was -37%.

In the case of `COC(=O)CSSCc1ccc([N+](=O)[O-])cc1`, the growth inhibition is 2%.

With `CCS(=O)(=O)c1ccc(/C=C/C=N/NC(=S)NCC(C)C)cc1`, the growth inhibition is 1%.

With `N#CC(C(=O)Nc1ccccc1)C1=C(Cl)C(=O)c2ccccc2C1=O` (stereo not drawn), the growth inhibition was 73% (active).

Take `C[C@H](CCC(=O)NN)[C@H]1CC[C@H]2[C@@H]3CC[C@@H]4C[C@H](O)CC[C@]4(C)[C@H]3CC[C@]12C`: the growth inhibition is 3%.

Regarding `CC[n+]1ccc2c(C)c3[nH]c4ccc(O)cc4c3c(C)c2c1`, the growth inhibition is -1%.
